In experiment [1] the target is 5'-AMP-activated protein kinase catalytic subunit alpha-2 (Homo sapiens) (UniProt P54646). The conditions noted are these: at 1 µM.
The target of experiment [2] is T1, NUAK family SNF1-like kinase 1 (Homo sapiens) (UniProt O60285).
T1 sequence (whole entry): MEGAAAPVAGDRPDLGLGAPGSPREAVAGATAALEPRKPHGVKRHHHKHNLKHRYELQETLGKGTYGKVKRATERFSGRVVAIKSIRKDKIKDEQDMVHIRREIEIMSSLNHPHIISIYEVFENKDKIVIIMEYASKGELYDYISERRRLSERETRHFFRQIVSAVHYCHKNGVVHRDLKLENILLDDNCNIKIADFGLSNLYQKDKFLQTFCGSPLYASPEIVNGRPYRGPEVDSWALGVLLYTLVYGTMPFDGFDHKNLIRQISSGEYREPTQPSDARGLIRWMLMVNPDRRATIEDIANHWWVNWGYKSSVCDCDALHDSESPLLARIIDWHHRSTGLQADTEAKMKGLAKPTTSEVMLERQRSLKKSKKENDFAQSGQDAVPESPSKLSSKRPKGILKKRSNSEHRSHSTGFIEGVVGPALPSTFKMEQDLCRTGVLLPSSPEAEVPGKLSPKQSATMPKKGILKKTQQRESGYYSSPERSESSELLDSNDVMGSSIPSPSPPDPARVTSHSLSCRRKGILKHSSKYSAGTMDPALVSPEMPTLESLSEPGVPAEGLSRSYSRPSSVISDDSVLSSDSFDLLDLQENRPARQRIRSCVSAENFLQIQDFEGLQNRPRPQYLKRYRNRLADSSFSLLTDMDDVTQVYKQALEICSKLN
As to conditions: at 0.1 µM.

Experiment [3] deals with T1, NUAK family SNF1-like kinase 1 (Homo sapiens). The conditions noted are these: at 1 µM.
The target in experiment [4] is T2, Serine/threonine-protein kinase BRSK1 (Homo sapiens) (UniProt Q8TDC3).
T2 sequence (whole entry): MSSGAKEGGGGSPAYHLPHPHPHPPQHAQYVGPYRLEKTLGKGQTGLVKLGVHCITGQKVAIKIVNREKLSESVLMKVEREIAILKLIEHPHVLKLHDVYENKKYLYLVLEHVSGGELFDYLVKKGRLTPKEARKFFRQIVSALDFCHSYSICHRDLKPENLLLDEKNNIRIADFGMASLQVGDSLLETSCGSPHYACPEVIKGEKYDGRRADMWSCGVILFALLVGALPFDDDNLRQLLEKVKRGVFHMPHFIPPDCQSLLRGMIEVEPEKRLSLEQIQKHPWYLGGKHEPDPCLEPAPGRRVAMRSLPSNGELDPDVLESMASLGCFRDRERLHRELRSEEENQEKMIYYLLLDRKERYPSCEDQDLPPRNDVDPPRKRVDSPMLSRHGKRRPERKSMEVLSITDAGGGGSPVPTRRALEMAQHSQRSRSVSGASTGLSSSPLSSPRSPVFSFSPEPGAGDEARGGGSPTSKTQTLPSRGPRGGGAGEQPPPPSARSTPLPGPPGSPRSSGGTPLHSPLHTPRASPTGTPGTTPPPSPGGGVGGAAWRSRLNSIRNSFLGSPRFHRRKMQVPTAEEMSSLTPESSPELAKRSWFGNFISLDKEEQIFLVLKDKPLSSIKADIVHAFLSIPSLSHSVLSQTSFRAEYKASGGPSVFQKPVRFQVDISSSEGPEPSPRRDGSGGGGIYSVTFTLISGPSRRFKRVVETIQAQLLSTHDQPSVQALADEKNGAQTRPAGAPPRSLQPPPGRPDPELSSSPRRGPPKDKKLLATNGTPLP
As to conditions: at 0.1 µM.

Experiment [5] has as its target T2, Serine/threonine-protein kinase BRSK1 (Homo sapiens). The conditions noted are these: at 1 µM.
Experiment [6] deals with T3, Serine/threonine-protein kinase BRSK2 (Homo sapiens) (UniProt Q8IWQ3).
T3 sequence (whole entry): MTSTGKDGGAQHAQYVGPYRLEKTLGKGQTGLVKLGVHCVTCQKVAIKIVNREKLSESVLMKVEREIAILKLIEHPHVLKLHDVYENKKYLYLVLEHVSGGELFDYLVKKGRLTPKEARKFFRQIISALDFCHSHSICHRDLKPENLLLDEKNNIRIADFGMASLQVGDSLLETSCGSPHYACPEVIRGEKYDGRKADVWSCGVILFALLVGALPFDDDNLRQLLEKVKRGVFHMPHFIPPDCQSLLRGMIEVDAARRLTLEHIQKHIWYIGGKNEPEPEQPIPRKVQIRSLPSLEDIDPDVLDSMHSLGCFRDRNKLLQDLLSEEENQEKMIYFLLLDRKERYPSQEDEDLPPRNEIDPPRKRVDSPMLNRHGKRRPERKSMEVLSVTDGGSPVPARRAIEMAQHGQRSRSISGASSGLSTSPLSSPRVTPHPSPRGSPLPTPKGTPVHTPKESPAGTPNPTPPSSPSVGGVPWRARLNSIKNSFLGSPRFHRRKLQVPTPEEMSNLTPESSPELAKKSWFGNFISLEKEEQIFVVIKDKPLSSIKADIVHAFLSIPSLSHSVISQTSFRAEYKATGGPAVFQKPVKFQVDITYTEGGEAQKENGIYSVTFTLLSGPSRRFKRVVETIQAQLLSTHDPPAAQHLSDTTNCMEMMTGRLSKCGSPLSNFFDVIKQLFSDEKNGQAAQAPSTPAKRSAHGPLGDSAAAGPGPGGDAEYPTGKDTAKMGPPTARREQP
The conditions noted are these: at 0.1 µM.

Experiment [7] concerns the target T3, Serine/threonine-protein kinase BRSK2 (Homo sapiens). As to conditions: at 1 µM.
Experiment [8] deals with Calcium/calmodulin-dependent protein kinase type 1D (Homo sapiens) (UniProt Q8IU85). The conditions noted are these: at 0.1 µM.
The target is the same in experiment [9]. The conditions noted are these: at 1 µM.
The target of experiment [10] is Calcium/calmodulin-dependent protein kinase type II subunit alpha (Homo sapiens) (UniProt Q9UQM7). The conditions noted are these: at 0.1 µM.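 Further: reported values are averages (mean inhibition of CAMK2A).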

“And” between values parts separate entries of the source, which are not always exact repeats. Equal values may be shown once.

5'-AMP-activated protein kinase catalytic subunit alpha-2 (Homo sapiens), sequence (P54646 whole entry, looked up): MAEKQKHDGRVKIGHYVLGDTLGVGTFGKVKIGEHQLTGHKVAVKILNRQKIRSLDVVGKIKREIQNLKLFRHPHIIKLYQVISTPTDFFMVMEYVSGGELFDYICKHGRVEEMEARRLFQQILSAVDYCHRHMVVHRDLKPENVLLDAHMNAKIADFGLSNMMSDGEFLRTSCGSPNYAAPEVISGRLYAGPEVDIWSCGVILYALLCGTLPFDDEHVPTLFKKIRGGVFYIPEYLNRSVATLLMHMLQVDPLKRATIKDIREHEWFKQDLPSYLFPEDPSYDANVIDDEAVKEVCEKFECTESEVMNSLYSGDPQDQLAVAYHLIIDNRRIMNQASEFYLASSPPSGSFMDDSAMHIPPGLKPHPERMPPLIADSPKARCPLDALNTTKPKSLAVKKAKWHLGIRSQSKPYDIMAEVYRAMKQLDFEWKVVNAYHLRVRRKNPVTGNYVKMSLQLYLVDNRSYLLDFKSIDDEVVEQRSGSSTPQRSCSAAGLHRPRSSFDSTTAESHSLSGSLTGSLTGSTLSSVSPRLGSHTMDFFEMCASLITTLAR
Calcium/calmodulin-dependent protein kinase type II subunit alpha (Homo sapiens), sequence (Q9UQM7 whole entry): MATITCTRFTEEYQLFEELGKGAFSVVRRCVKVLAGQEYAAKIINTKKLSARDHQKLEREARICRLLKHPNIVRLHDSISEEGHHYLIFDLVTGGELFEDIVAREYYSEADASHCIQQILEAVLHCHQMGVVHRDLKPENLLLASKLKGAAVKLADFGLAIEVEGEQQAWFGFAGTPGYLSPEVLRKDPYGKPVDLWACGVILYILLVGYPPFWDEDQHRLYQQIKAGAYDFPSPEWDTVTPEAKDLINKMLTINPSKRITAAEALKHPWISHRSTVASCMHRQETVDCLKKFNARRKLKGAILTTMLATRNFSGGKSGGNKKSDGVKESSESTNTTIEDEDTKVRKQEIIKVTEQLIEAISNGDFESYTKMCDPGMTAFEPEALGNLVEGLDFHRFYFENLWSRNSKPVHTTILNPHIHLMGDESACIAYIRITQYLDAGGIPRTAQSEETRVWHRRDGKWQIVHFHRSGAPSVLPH
Calcium/calmodulin-dependent protein kinase type 1D (Homo sapiens), sequence (Q8IU85 whole entry, looked up): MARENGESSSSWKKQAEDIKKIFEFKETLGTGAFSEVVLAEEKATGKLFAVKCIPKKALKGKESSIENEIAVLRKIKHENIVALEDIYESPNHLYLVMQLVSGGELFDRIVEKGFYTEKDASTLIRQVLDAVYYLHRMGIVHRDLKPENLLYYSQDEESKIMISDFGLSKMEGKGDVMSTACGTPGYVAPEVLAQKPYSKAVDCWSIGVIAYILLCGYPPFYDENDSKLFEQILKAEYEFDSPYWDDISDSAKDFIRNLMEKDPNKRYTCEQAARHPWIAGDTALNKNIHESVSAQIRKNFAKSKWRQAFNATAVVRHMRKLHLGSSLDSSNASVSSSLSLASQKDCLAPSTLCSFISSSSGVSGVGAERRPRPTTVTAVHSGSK

As to `CS(=O)(=O)CCNCc1ccoc1-c1ccc2ncnc(Nc3ccc(OCc4ccccc4)cc3)c2c1`, the inhibition was 1.14% in experiment [1]; 2.3% in experiment [2]; 2.12% in [3]; -0.34% in [4]; -0.87% in experiment [5]; 0.28% in experiment [6]. Also, the inhibition in [7] was 1.27%; in experiment [8], -0.18%; in experiment [9], -0.02%; in [10] it was -0.63%.
As for `COc1cccc(-n2ncc3c(N/N=C/c4ccc(C(=O)NCCN(C)C)cc4)ncnc32)c1`, the inhibition in experiment [1] is 14.5%; in experiment [2], 43.9%; in experiment [3], 77.2%; in experiment [4], 23.5%; in [5], 67.2%; in experiment [6], 33.3%. Besides, the inhibition in [7] turned out to be 72%; in [8], 0.97%; in experiment [9], 5.99%; in experiment [10] it was 2.13%.
For the molecule `Nc1ncnc2occ(-c3ccc(NC(=O)Nc4cc(C(F)(F)F)ccc4F)cc3)c12`, the inhibition in experiment [1] was 0.27% and -2.18%; in [2] it was 5.01% and 0.14%; in experiment [3], 6.07% and 1.77%; in [4] it was 1.75% and -1.05%; in experiment [5] it was 9.34% and -0.75%; in experiment [6] it was 2.02% and -1.66%. Also, the inhibition in experiment [7] is 6.92% and 0.75%; in [8], 1.85% and -1.45%; in experiment [9], 4.86% and 2.86%; in experiment [10], 2.82% and -3.6%.
Turning to `Fc1cccc(COc2ccc(Nc3ncncc3C#Cc3ccccc3)cc2Cl)c1`, the inhibition in [1] is 2.35%; in experiment [2] it was 1.2%; in experiment [3], 3.38%; in experiment [4], -0.12%; in [5] it was 3.27%; in experiment [6], 0.86%. For the same molecule, the inhibition in experiment [7] was 4.6%; in experiment [8], -0.31%; in experiment [9], -0.49%; in experiment [10], 4.42%.
As for `CCS(=O)(=O)c1ccc(OC)c(Nc2ncc(-c3cccc(C(C)=O)c3)o2)c1`, the inhibition in [1] was 3.65%; in experiment [2] it was 2.25%; in experiment [3], 4.46%; in [4] it was -0.38%; in experiment [5] it was 3.68%; in experiment [6], 1.58%. The inhibition in experiment [7] is 4.09%; in experiment [8], 0.3%; in experiment [9], -0.69%; in experiment [10], 2.75%.
For `COc1cc2c(cc1Nc1nc(Nc3cccc(F)c3C(N)=O)c3cc[nH]c3n1)N(C(=O)CN1CCN(C(C)C)CC1)CC2`, the inhibition in experiment [1] was 3.18%; in experiment [2], 1.37%; in experiment [3], 5.31%; in [4], 2.82%; in [5], -1.3%; in [6], -0.84%. Moreover, the inhibition in experiment [7] is -0.2%; in experiment [8], 1.29%; in experiment [9], 7.02%; in experiment [10], 2.3%.
In the case of `Fc1ccc(Nc2nccc(-c3c(-c4ccc(C(F)(F)F)cc4)nn4ncccc34)n2)cc1F`, the inhibition is 3.75% in experiment [1]; 2.79% in experiment [2]; 1.57% in experiment [3]; 2.38% in experiment [4]; 1.19% in [5]; 1.46% in [6]. Moreover, the inhibition in experiment [7] is 0.71%; in experiment [8], -0.76%; in experiment [9], 1.66%; in experiment [10], 3.04%.
On to `CNC(=O)c1cncc(/C=C/c2ccccc2C)c1`, for which the inhibition worked out at 6.66% in experiment [1]; 2.2% in [2]; 9.32% in [3]; 2.32% in experiment [4]; 15% in [5]; 3.54% in experiment [6]. Also, the inhibition is 17.4% in [7], -0.17% in experiment [8], -0.91% in experiment [9] and 4.14% in [10].
For `Cc1cc(O)cc(C)c1/C=C/c1cncc(C(N)=O)c1`, the inhibition amounted to 3.4% in [1]; 0.73% in [2]; 2.46% in experiment [3]; 3.32% in experiment [4]; 15% in [5]; 2.91% in experiment [6]. The inhibition was found to be 9.42% in experiment [7], 4.14% in [8], 1.23% in [9] and 7.97% in experiment [10].
In the case of `COc1ccccc1-c1cc(/C=C2\C(=O)Nc3ncc(Br)cc32)cc(Br)c1O`, the inhibition in experiment [1] is 7.88%; in experiment [2], 4.1%; in [3], 6.09%; in [4], 4.73%; in [5], 5.82%; in experiment [6], 5.97%. Further, the inhibition in experiment [7] amounted to 4.72%; in experiment [8] it was 0.1%; in experiment [9], 1.73%; in experiment [10], 4.16%.
For `NS(=O)(=O)c1ccc(N/N=C2\C(=O)Nc3cccc(CCc4ccncc4)c32)cc1`, the inhibition in experiment [1] is 11.6%; in experiment [2], 47.4%; in [3] it was 62.5%; in experiment [4] it was 1.52%; in experiment [5], 7.67%; in [6] it was 3.33%. The inhibition in experiment [7] was 15.8%; in experiment [8], 0.4%; in experiment [9] it was 1.14%; in experiment [10] it was -1.5%.
As for `Cc1nnc(-c2cccc(-c3ccc(C(=O)NCC4CC4)cc3)c2)o1`, the inhibition is 4.4% in experiment [1]; 3.1% in experiment [2]; 2.61% in [3]; 0.57% in experiment [4]; 2.35% in [5]; 6.6% in experiment [6]. The inhibition in experiment [7] is 3.96%; in experiment [8], -0.22%; in experiment [9] it was 0.22%; in experiment [10], 5.78%.
In the case of `CN1CCC(C(=O)Nc2n[nH]c3nc(-c4ccc(O)cc4)c(Br)cc23)CC1`, the inhibition in [1] is 10.2% and 5.07%; in [2] it was 2.41% and 0.87%; in experiment [3], 12% and 2.56%; in experiment [4] it was 5.59% and 6.13%; in [5], 31.5% and 25.9%; in experiment [6], 6.63% and 3.74%. For the same molecule, the inhibition in experiment [7] is 36.1% and 27.2%; in experiment [8], 1.98% and 1.28%; in [9], 15.6% and 15.7%; in experiment [10] it was 3.72% and 2.36%.
For `c1cnn2ncc(-c3ccnc(NCCCN4CCOCC4)n3)c2c1`, the inhibition in [1] was 2.36%; in experiment [2], -0.66%; in experiment [3], 0.6%; in experiment [4], 0.82%; in experiment [5] it was 1.97%; in experiment [6], 1.69%. The inhibition in experiment [7] is 1.28%; in experiment [8], -0.6%; in experiment [9], -0.17%; in experiment [10], 2.86%.
Regarding `O=C(O[C@H]1CN[C@H](C#Cc2cc3ncnc(Nc4ccc5c(ccn5Cc5cc(F)ccc5F)c4)c3s2)C1)N1CCOCC1`, the inhibition in experiment [1] stood at 3.87%; in experiment [2], 1.19%; in [3], 1.94%; in experiment [4] it was 1.2%; in experiment [5] it was 0.38%; in experiment [6], 1.23%. For the same molecule, the inhibition in [7] came to 0.73%; in experiment [8], 0.69%; in experiment [9], 2.19%; in experiment [10], 2.78%.

In general, inhibition refers to the change of the read-out against control, counted positive when it falls.
